Screening results deposited in PubChem by National Center for Advancing Translational Sciences (NCATS).
Rows were chosen to be rich in hits. Some 3% of all compounds tested hit in one or more screens of this group.
GCN5L2 inh: inhibitors of human GCN5L2 histone acetyltransferase; GCN5L2 HAT assay, ThioGlo1 CoA-SH fluorescence; Potency, µM (doses to about 58.9 µM), usual class: inhibitors; hit rate 0.21% among 390,000; AID 504327
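Preincubate 20nM GCN5L2 with compound 15 min, RT → add 50uM ThioGlo1 + 75uM H3(1-25) + 70uM acetyl-CoA → read fluorescence 0 and 20 min. Primary qHTS; fluorescent artifacts likely.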
PLK1 PBD block: PLK1 (human) polo-box domain binding inhibition; P53350; Plk1 PBD binding of FITC phosphopeptide, fluorescence polarization; Potency, µM, usual class: inhibitors; hit rate 2.8% among 360,000; further: series mostly up to about 57 µM; nearly all actives have a fitted effect of over 65% in size
12-LOX inh: inhibitors of human 12S-lipoxygenase ALOX12 | Potency, µM (highest dose often 108 µM), usual class: inhibitors | hit rate 1.1% among 580,000 | P18054 | purified 12hLO, xylenol orange hydroperoxide absorbance
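Purified human 12hLO (150 nM final) in 25 mM Hepes, 0.01% Triton X-100, pH 7.0 was preincubated 15 min at room temperature with compound. Then 40 uM arachidonic acid was added, 30 min. Hydroperoxide was read by Fe-XO absorbance ratio 573/405 nm.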
VDR inhibitor: vitamin D3 receptor (human) inhibition; VDR-SRC2-3 peptide fluorescence polarization, 2 h; Potency, µM, usual class: inhibitors; hit rate 0.93% among 400,000
Target sequence (P11473 whole entry, looked up): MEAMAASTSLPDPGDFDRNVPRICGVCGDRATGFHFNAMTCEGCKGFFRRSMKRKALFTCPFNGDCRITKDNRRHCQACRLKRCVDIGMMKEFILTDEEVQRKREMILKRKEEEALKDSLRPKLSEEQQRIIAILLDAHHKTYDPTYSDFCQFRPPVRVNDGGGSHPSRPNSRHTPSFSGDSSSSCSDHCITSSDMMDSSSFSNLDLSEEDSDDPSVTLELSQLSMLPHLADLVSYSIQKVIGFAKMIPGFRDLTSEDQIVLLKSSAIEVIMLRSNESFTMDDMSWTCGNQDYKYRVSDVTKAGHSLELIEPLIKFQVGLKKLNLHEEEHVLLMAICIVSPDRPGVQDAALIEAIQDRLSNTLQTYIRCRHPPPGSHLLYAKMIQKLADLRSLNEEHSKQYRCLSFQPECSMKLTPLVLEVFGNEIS
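Fluorescence polarization assay of small-molecule disruption of VDR binding to coregulator peptide SRC2-3. Compounds and controls pin-transferred, then read after 2 h incubation at ambient room temperature.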
Hits are given with their value; 0 = inactive; ? = inconclusive; - = not tested or not shown; ! = not confirmed by another sample; [ ] = dose if it differs, or a comment. The call rests on the fitted dose curve; in most records, active means well fitted curve in the direction sought with a large enough effect; inconclusive means small, poorly fitted or top-dose-only effect, or another doubt; inactive means no such curve, though single readings can be large; an effect the other way counts as inactive or inconclusive.

SMILES	GCN5L2 inh	PLK1 PBD block	12-LOX inh	VDR inhibitor
Cc1ccc(NC(=O)c2ccccc2Oc2ccccc2)cc1S(=O)(=O)N(C)C	-	-	0	-
CCCNC(=O)[C@@H]1CCCN1[C@@H](C(=O)NC)c1ccc(OC)cc1	-	-	10µM	-
CCc1ccc(C(CNC(=O)c2nccnc2N)N(C)C)cc1 (stereo not drawn)	-	-	0	-
N#Cc1ccc(Cn2c(=O)n(CCC(=O)NCCc3ccc(Cl)cc3)c(=O)c3sccc32)cc1	-	-	0	-
CCOc1ccccc1N1C(=O)CC(Sc2nc(C)c3cc(OC)ccc3n2)C1=O (stereo not drawn)	-	-	0	-
CC(C(=O)NC1CCCCCC1)N1CCN(Cc2ccccc2)CC1 (stereo not drawn)	-	-	0	-
COc1cccc(-c2cc(-c3cccnc3)c3cncn3c2)c1OC	-	-	0	-
COc1ccc(C(=O)Oc2ccc(C(C)C)cc2)cc1I	-	-	0	-
O=C(CSc1nc2cccnc2n1Cc1ccccc1)N1CCCC1	0	30µM	0	?
O=C(COC(=O)c1cccs1)NCCC1=CCCCC1	0	0	0	0
CC(C)Cn1cnc2c1c(=O)n(CC(=O)NC1CCCCCC1)c(=O)n2Cc1ccccc1	-	-	0	-
Cc1ccc(F)cc1NC(=O)C1CCCCC1	-	-	0	-
CS(=O)(=O)c1ccc(Cl)c(NC(=O)Cc2c(F)cccc2Cl)c1	0	0	0	0
COc1ccc(C2NS(=O)(=O)N=C2N)cc1 (stereo not drawn)	0	19µM	0	0
N#Cc1c(SC(C(=O)O)c2ccccc2)nc2c(c1-c1cccs1)CCCC2 (stereo not drawn)	0	30µM	?	0
COc1ccc(CCC(=O)Nc2cnc3ccccc3c2)cc1	0	0	13µM	0
CNC(=S)NNC(=O)c1ccc(=O)n(Cc2ccc(Cl)cc2Cl)c1	0	0	0	0
Cc1[nH]c2ccccc2c1[C@H]1[C@@H](CC#N)C1(C)C	0	30µM	0	0
NS(=O)(=O)c1ccc(N=Nc2ccc(O)c3ncccc23)cc1	0	0	?	0
COc1ccc2c(c1)cc(C(=O)Nc1ccc(F)cc1)n2C	-	-	0	-
Nc1nc(Cl)nc2ccc(Br)cc12	0	17µM	0	0
CC(C)CNC(=S)NC(=O)c1ccc(F)cc1	0	0	35µM	0
CCC(=O)Nc1sc2c(c1C#N)CCC(C(C)(C)CC)C2 (stereo not drawn)	-	-	0	-
O=c1ccc2ccc(O[C@@H]3O[C@H](CO)[C@@H](O)[C@H](O)[C@H]3O)c(O)c2o1	0	0	?	?
CCCCCSc1nc2c(c(=O)[nH]c(=O)n2C)n1C	0	0	0	0
SMILES	GCN5L2 inh	PLK1 PBD block	12-LOX inh	VDR inhibitor
Cc1ccc(C(C2C(=O)CC(C)(C)CC2=O)C2C(=O)CC(C)(C)CC2=O)s1	0	2.7µM	-	40µM
CC(C)C[C@@H](CN1CCCC1CN1C(=S)NC[C@@H]1Cc1ccc(O)cc1)N1C[C@H](Cc2ccc(O)cc2)N(CC2CCCCC2)C1=S (stereo partly drawn)	-	19µM	?	0
Cn1cc(CN2CCOC[C@H]2c2ncc(-c3ccc(F)cc3F)[nH]2)c2ccccc21	-	-	0	-
Cc1ccc(-c2cc(Nc3ccc(C(=O)N(C)Cc4ccccc4)cc3)ncn2)cc1	-	-	0	-
Cc1noc(C)c1-c1cc(Nc2ccccc2)ncn1	0	-	?	0
COc1ccc2c(c1)cc(C(=O)Nc1c(C)cccc1C)n2C	-	-	0	-
CCOc1cc(/C=C2/C(=O)N(c3ccccc3)N=C2C)ccc1OC(=O)c1cccs1	0	2.12µM	?	?
CC(C)C(=O)N1CCN(c2nc3c(s2)CC(C(=O)Nc2ccc(Cl)cc2)CC3)CC1 (stereo not drawn)	-	-	32µM	-
Cc1cc(C)cc(N(CC(=O)NCC2CCCO2)C(=O)CN2C(=O)COc3ccccc32)c1 (stereo not drawn)	0	30µM	0	0
Cc1nn(-c2ccc3nncn3n2)c2c1C(c1ccccc1OCc1ccccc1)CC(=O)N2 (stereo not drawn)	-	-	0	-
CCCCCCCCCCCCCCOc1ccc(C(=O)O)o1	7.08µM	-	-	11.2µM
CCCc1c(OCC(O)COc2ccc3c(=O)cc(C(=O)O)oc3c2CCC)ccc(C(C)=O)c1O (stereo not drawn)	?	-	?	45µM
Cc1ccc(/C=c2\sc3nc(-c4ccccc4Br)nn3c2=O)o1	0	0	?	0
COC(=O)C1=C(C)N(Cc2ccccc2)C(=S)N[C@H]1c1ccc(Br)cc1	0	0	45µM	0
COc1ccc(N2C(=O)C(Cl)=C(Nc3c(C)n(C)n(-c4ccccc4)c3=O)C2=O)cc1	0	24µM	?	?
CCCC(O)(CCC)C(=O)NN1CCCCC1	0	18.9µM	0	79.4µM
Fc1ccc(-c2onc3ccc(C4OCCO4)cc23)cc1	0	0	0	0
